# Compounds with a hit are over-represented: about 7.3% of the library has one in this group of screens.
# uPA surface inh: cell surface uPA generation inhibition; 330,000 tested, 0.31% active; cell surface uPA generation assay, qHTS; Potency, µM (top dose mostly 38.3 µM), without a hit: at the top dose activity change, negative = inhibition, hits mostly inhibitors; active = well fitted inhibition curve with a large enough effect; inconclusive = small, poorly fitted or top-dose-only effect; inactive = no such curve, though single readings can be large or run the other way; tested in mouse RAW 264.7 cells; also: % is scaled to controls: 0 for no effect and ±100 for the full control effect; nearly all actives have a fitted effect of over 55% in size
# FLuc modulator: firefly luciferase modulation, counter-screen for miR-21 project. purified FLuc, Km substrates, luminescence inhibition. Potency, µM (top dose mostly 57.5 µM), for inactives: at the top dose activity change, negative = inhibition, hits mostly inhibitors. 360,000 tested, 6.9% active. AID 588342;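 also: plate controls were vehicle for no effect and reference inhibitor for full effect; nearly all actives have a fitted effect of over 55% in size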
# Target sequence (P08659 whole entry, looked up): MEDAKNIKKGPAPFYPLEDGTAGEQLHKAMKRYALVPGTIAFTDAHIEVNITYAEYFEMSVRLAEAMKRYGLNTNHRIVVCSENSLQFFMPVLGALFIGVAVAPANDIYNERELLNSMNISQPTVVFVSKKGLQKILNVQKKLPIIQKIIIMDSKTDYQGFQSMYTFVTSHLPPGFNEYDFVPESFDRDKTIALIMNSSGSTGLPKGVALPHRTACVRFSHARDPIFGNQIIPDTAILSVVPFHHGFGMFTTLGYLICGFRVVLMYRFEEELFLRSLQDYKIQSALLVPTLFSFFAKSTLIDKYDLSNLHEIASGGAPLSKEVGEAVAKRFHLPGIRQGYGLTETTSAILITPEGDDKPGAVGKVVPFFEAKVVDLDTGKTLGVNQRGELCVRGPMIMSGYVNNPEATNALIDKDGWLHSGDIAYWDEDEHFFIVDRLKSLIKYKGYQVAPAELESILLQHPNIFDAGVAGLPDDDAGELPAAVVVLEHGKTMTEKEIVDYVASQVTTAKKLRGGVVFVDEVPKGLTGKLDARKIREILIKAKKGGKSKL
#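 Biochemical qHTS of compounds, final roughly 60 µM downward over six points, against 10 nM purified firefly luciferase using Km concentrations of substrates (10 uM D-luciferin, 10 uM ATP) in Tris acetate pH 7.5 buffer; luminescence output.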
# ELG1 genotoxic: inducers of genotoxicity in HEK293T ELG1-luciferase cells; HEK293T ELG1-luciferase reporter, luminescence, 16 h; Potency, µM (highest dose often 46 µM), for inactives: at the top dose activity change, positive = activation, usual class: activators; 330,000 tested, 1.3% active; also: % of control where 0% means no effect; nearly all actives have a fitted effect of over 60% in size
#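 DMSO vehicle served as control against compound-treated ELG1-luciferase HEK293T cells; exposure lasted 16 hr at 37 °C and 5% CO2, followed by ONE-Glo luminescence detection after 30 min.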
# Rab9 promoter act: Rab9 promoter activation; 320,000 tested, 2.8% active; AID 485297; Potency, µM (highest dose often 9.22 µM), for inactives: at the top dose activation, negative = inhibition, usual class: activators; Huh7 Rab9 promoter-luciferase reporter, luminescence, 24 h; also: % of control where 0% means no effect; nearly all actives have a fitted effect of over 60% in size
#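 Steps: seed 1500 Huh7 Rab9-luc cells per well, rest 2 h at 37 °C; add compound in DMSO; incubate 24 h; add luciferase reagent, 10 min ambient; read luminescence.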
# NPC1 promoter act: activates the NPC1 promoter. 320,000 tested, 2.4% active. Potency, µM (top dose mostly 9.22 µM), for the others: top-dose activation, most hits filed as activators. Huh7 NPC1 promoter luciferase reporter, 24 h; also: % of control where 0% means no effect; nearly all actives have a fitted effect of over 60% in size
#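 Cells: Huh7 expressing luciferase under the NPC1 promoter, 1500/well. Seeded 2 h, compound added, incubated 24 h at 37 °C. Luciferase reagent, 10 min ambient, then luminescence.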
# SMN2 splice enh: enhancers of SMN2 splice variant expression. 210,000 tested, 2.8% active. Potency, µM (highest dose often 46.1 µM), without a hit: top-dose activity change, positive = activation, hits mostly activators. HEK293 SMN2-luciferase splicing reporter, luminescence, 30-36 h; also: % of control where 0% means no effect; nearly all actives have a fitted effect of over 55% in size
#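 qHTS luciferase splicing reporter: luminescence rises when SMN2 exon 7 is included in transfected HEK293 cells. Compound exposure lasted 30-36 h at 37C, with 4.5 mM final sodium butyrate as control, followed by a ONE-Glo read.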
# Active calls of the source: *; u = inconclusive; x = no result given; [ ] = remark or other dose. Unless noted, calls follow the shape of the dose curve; as a rule, active = well fitted curve in the direction sought with a large enough effect; inconclusive = small, poorly fitted or top-dose-only effect, or another doubt; inactive = no such curve, though single readings can be large; an effect the other way counts as inactive or inconclusive. Potency is read from the fitted curve at half-maximal effect.
SMILES,uPA surface inh,FLuc modulator,ELG1 genotoxic,Rab9 promoter act,NPC1 promoter act,SMN2 splice enh
O=C(NCc1ccco1)c1noc2c1CCCC2,x,-10%,2%,27%,17%,-3%
COc1ccc(OC)c(NC(=O)CSc2nncc3ccccc23)c1,0%,2%,-2%,7%,1%,x
COC(=O)C(C)N1C(=O)S/C(=C\c2ccc(-c3ccc(C(=O)O)cc3C)o2)C1=O (stereo not drawn),2%,17µM*,u,2.2µM*,2.8µM*,x
CCOC(=O)c1c(NC(=O)c2ccco2)sc2c1CCCC2,0%,3%,12%,1%,9%,-12%
COc1ccc(C(=O)Nc2ccccc2C(=O)Nc2cccc(C)n2)cc1,u,5.4µM*,4%,26%,u,x
Fc1ccccc1COc1ccc(-c2nnn(Cc3ccccc3F)n2)cc1,13%,-17%,-2%,0%,4%,-11%
NC(N)=Nc1nc2ccc([N+](=O)[O-])cc2[nH]1,-4%,-7%,6%,0%,4%,-4%[9.22 µM]
CC(=NNc1nc2ccccc2s1)c1ccncn1,5%,x,x,x,x,x
Cc1c(CC(=O)N2CCC(C(N)=O)CC2)c(=O)oc2cc3c(cc12)CCC1(CCCCC1)O3,-21%,19µM*,-5%,-6%,6%,x
CCc1cnc2c(c1SCC(=O)Nc1ccc(OC)c(OC)c1)c(=O)n(C)c(=O)n2C,x,5%,x,x,x,x
O=C1c2ccccc2S(=O)(=O)N1Cc1nnc(-c2ccccc2Br)o1,-7%,21µM*,3%,1%,8%,-6%
NC(=O)c1ccc(NC(=O)c2cccc(Oc3ccccc3)c2)cc1,1%,5%,10%,-7%,-1%,-7%
Cc1ccc(C(=O)c2cc3ccccc3o2)cc1,-4%,2.1µM*,u,2.2µM*,2µM*,u
Cc1c(C(=O)NCc2ccoc2)oc2ccc3c(c12)C(=O)CC(C)(C)O3,-11%,8.5µM*,u,u,u,16µM*
COc1ccccc1-n1cnnc1SC(C)C(=O)NCC1CCCO1 (stereo not drawn),-8%,0%,0%,-1%,-1%,x
COc1ccc(-c2cc(C(=O)NCC3CCCO3)c3ccccc3n2)cc1 (stereo not drawn),-27%,12µM*,-6%,17%,14%,7%
Cc1ccc(NC(=O)COC(=O)C2CC3CCCC(C2)C3=O)c([N+](=O)[O-])c1 (stereo not drawn),-24%,-13%,-1%,-3%,-2%,x
Cn1c(/C=N/O)nc2ccccc21,1%,-3%,4%,13%,7%,x
COc1cccc(/C=C/C(=O)c2cccc([N+](=O)[O-])c2)c1,2%,8.5µM*,u,-2%,-9%,-3%
COc1cccc(CNC(=O)CCCn2c(=O)c3cccn3c3ccc(F)cc32)c1OC,x,3%,x,x,x,x
Cn1ccsc1=NC(=O)c1cccc(OC(F)F)c1,-5%,15µM*,u,u,3.5µM*,x
Cc1ccc(-n2cc(CNCCc3cscn3)c(-c3ccc(F)cc3)n2)cc1,-3%,11µM*,0%,8%,-2%,x
COc1ccc(N2CCN(C(=O)CN(C)S(=O)(=O)c3cnc[nH]3)CC2)cc1,2%,1%,1%,-3%,2%,-22%
CS(=O)(=O)Nc1ccc(C2=NN(C(=O)c3ccco3)C(c3ccc(F)cc3)C2)cc1 (stereo not drawn),1%,-3%,-4%,-3%,-3%,-56%
CC(=O)N(C)c1ccc(N=Cc2c(O)ccc3ccccc23)cc1,-1%,u,-4%,1%,-3%,x
SMILES,uPA surface inh,FLuc modulator,ELG1 genotoxic,Rab9 promoter act,NPC1 promoter act,SMN2 splice enh
CCN(C(=O)Cn1cnc2c1c(=O)n(C)c(=O)n2C)c1ccccc1C,x,-4%,x,x,x,0%
O=C1NC(=O)/C(=C\c2ccc(Cl)nc2)S1,u,15µM*,u,u,u,x
Cc1ccc2nc(-c3cccc(N)c3)[nH]c2c1,-13%,0.95µM*,u,1.6µM*,0.79µM*,2.2µM*
CCCCc1nnc(NC(=O)C2=COCCO2)s1,-4%,17µM*,15µM*,4.5µM*,2.5µM*,x
COc1ccc(S(=O)(=O)NCCc2csc(-c3ccc(F)cc3)n2)cc1,x,-6%,x,x,x,x
O=C(NC(Cc1ccccc1)C(=O)O)c1ccccc1 (stereo not drawn),6%,-11%,0%,2%,-3%,-11%
COc1cccc(NC(=O)c2ccc(NC(=O)C(C)C)cc2)c1,-2%,11µM*,u,u,u,x
CC(C)CC(=O)/C=C/n1c(=S)oc2ccccc21,-2%,0.95µM*,-16%,-46%,-32%,-68%
CCc1ccccc1NC(=O)Cn1nnc(C(=O)NCc2ccco2)c1N,x,2%,x,x,x,-8%
CCOC(=O)N1CCN(C(=O)Cn2nc(C)n3nc(-c4ccc(CC)cc4)cc3c2=O)CC1,-8%,4.8µM*,14%,6%,6%,x
COc1ccc(-c2cc3c(nn2)-c2ccccc2C3=O)cc1,-14%,0.17µM*,-8%,0.1µM*,u,1.1µM*
Cc1ccc(NC(=O)c2ccc(S(=O)(=O)N3CCC(C)CC3)cc2)nc1,-15%,u,18µM*,-5%,0%,x
CCOc1ccc(/C=C/C(=O)OCC(=O)Nc2cccc(S(=O)(=O)N3CCCC3)c2)cc1,-20%,2.1µM*,-1%,-1%,-1%,x
O=C(NCc1cccs1)c1cc(-c2cccs2)on1,5%,u,u,3.5µM*,3.5µM*,u
COc1ccc(C(=O)N2CCC3(CCCN(Cc4ccccc4OC)C3)CC2)cc1,x,x,x,x,x,-22%
COc1cc(OC)cc(-c2nc(-c3cccs3)no2)c1,5%,11µM*,-9%,u,u,26%
O=C(N/N=C/c1ccc2c(c1)OCO2)c1ccc(Cl)cc1Cl,-1%,u,2%,3%,2%,x
O=C(NCc1ccc(F)cc1)Nc1ccccc1,-11%,u,u,u,u,x
Cc1ccc(SCc2nc(-c3ccc(C(=O)NCC(C)c4ccccc4)cc3)oc2C)cc1 (stereo not drawn),x,-12%,x,x,x,x
CCc1nn(CC(=O)Nc2c(C)cc(C)cc2C)c(=O)c2cc3sccc3n12,x,-11%,x,x,x,2%
Cc1ccc(CNC(=O)Nc2cccs2)cc1,-4%,12µM*,14%,u,u,16µM*
COc1ccc(/C=C(\CC(=O)O)c2nc3ccccc3o2)cc1,4%,9.5µM*,16µM*,u,2%,30%
CC1=NN(c2ccccc2)C(=O)/C1=C/c1cn(C)c2ccccc12,1%,6µM*,-2%,14%,2%,x
O=C(Nc1ccc2c(c1)OCO2)Nc1ccc(Cl)cc1Cl,-2%,4.8µM*,u,u,u,u
